One assay relates to TAB109. The assay can be described thus: qHTS profiling for inhibitors of Plasmodium falciparum proliferation (AID 504749). Further: potency means the concentration at half of the fitted maximal effect. Particulars: P. falciparum in erythrocytes, SYBR Green DNA, 72 h; series mostly up to 28.7 µM. In outline:
(§1)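 Parasite proliferation within erythrocytes, 72 h exposure. Endpoint: SYBR Green I fluorescence after overnight lysis at room temperature. Controls: 0.29 uM artemisinin, DMSO.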

For a further assay, the system named is TAB113. The description is as above. Particulars: P. falciparum in erythrocytes, SYBR Green DNA, 72 h; series mostly up to 28.7 µM. In outline: as §1
The subject of the next assay is TAB165. The description is as above. To be noted: P. falciparum in erythrocytes, SYBR Green DNA, 72 h; series mostly up to 28.7 µM. In outline:
as §1

Another assay has as its system W2. The assay is described as above. Particulars: P. falciparum in erythrocytes, SYBR Green DNA, 72 h; series mostly up to 28.7 µM. In a few lines:
as §1

The subject of another assay is CRL-7250. The assay is described as follows: Cytotoxic Profiling of Annotated Libraries Using Quantitative High-Throughput Screening (AID 1296008). On max response: on the % scale 0 is the no-effect control and ±100 the full control effect. To be noted: Five cell lines viability, CellTiter-Glo ATP luminescence, 48-72 h; stronger effect = lower value. In a few lines:
(§2)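 Compounds were pin-transferred onto cells and incubated 48 or 72 hr at 37 degree Celsius, 95% humidity. CellTiter-Glo was added, plates sat 10 min at room temperature, then ATP-coupled luminescence was imaged as the viability read-out.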
On the technique in general: ATP-based viability assays read luminescence as a measure of living cells.

The next assay deals with HEK293. Described as above. Particulars: Five cell lines viability, CellTiter-Glo ATP luminescence, 48-72 h; stronger effect = lower value. In outline: as §2
In assay [1] the test system is HaCat. Described as above. Particulars: Five cell lines viability, CellTiter-Glo ATP luminescence, 48-72 h; stronger effect = lower value. In outline:
as §2

A further assay has as its system KB-3-1. The description is as above. To be noted: Five cell lines viability, CellTiter-Glo ATP luminescence, 48-72 h, stronger effect = lower value. In a few lines:
as §2

In the next assay the test system is NIH3T3. The description is as above. To be noted: Five cell lines viability, CellTiter-Glo ATP luminescence, 48-72 h; stronger effect = lower value. In a few lines:
as §2

Assay [2] relates to HACAT. The assay can be described thus: qHTS assay to identify novel small-molecules to repurpose for Merkel cell carcinoma treatment (AID 1296009). Particulars: MCC and control cell lines, CellTiter-Glo viability, 72 h; at 44.8 µM (top of the series) unless noted. In a few lines:
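qHTS format: cells treated with library compounds in DMSO across 8 (NPC) or 11 (MIPE) concentrations. Readout after 72 hr at 37 degree celsius was CellTiter-Glo luminescence.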

The source of these data is PubChem BioAssay (NCATS).

Structures are written as SMILES. Inconclusive results are not listed. Unmarked numbers belong to inactive results. Calls of active or inactive are those of the source. The call rests on the fitted dose curve; in most records, active means well fitted inhibition curve with a large enough effect; inconclusive means small, poorly fitted or top-dose-only effect; inactive means flat fitted curve, though single readings scatter.
Further: nearly all actives have a fitted effect of over 60% in size.

As for `Cc1c(NC(=O)c2cccnc2)c(=O)n(-c2ccccc2)n1C`, the Potency entry with TAB109, in the assay with TAB113, with TAB165 and in the assay on W2 was “inactive” in each case. Besides, the figures for the max response in the assay on CRL-7250, in the assay with HEK293 and in the assay on KB-3-1 were -9.05%, 0.504% and -0.639%, respectively. The call with HaCat [1], in the assay on NIH3T3 and in the assay with HACAT [2] was inactive.
As to `CC(=O)N(CC(O)CO)c1c(I)c(C(=O)NCC(O)CO)c(I)c(C(=O)NCC(O)CO)c1I` (stereo not given), the Potency result with TAB109 was “inactive”. Besides, the molecule was called inactive with CRL-7250 and in the assay with NIH3T3. The max response is 1.45% with HEK293, 3.3% in the assay on HaCat [1] and -10.7% with KB-3-1.
Turning to `NC(=O)CC[C@@H](N)C(=O)O`, the Potency entry with TAB109, in the assay with TAB113, with TAB165 and in the assay on W2 was “inactive” each time. For the same molecule, the max response in the assay on CRL-7250 was -0.379%; in the assay on HEK293, -7.81%; in the assay on HaCat [1], -14.8%; with KB-3-1, -2.46%; with NIH3T3 it was 0.058%.
For `COc1ccc(NS(=O)(=O)c2ccc(N)cc2)nn1`, the Potency result in the assay on TAB109, in the assay on TAB113, with TAB165 and in the assay on W2 was “inactive” in each case. The max response in the assay with CRL-7250 is 3.69%; in the assay on KB-3-1, 14.2%; in the assay on NIH3T3 it was -9.1%. In addition, the result with HEK293, in the assay on HaCat [1] and in the assay on HACAT [2] was inactive.
Regarding `O=C1C(c2[nH]c3ccccc3c2O)=Nc2ccccc21`, in the assay with TAB165, the Potency was 14100 nM (active). Also, the max response is 1.26% in the assay on CRL-7250, 4.4% with KB-3-1 and 4.36% with NIH3T3. In addition, the outcome in the assay on HEK293, in the assay on HaCat [1] and in the assay with HACAT [2] was inactive.
Take `CC(=O)OC[C@H]1O[C@@](COC(C)=O)(O[C@H]2O[C@H](COC(C)=O)[C@@H](OC(C)=O)[C@H](OC(C)=O)[C@H]2OC(C)=O)[C@@H](OC(C)=O)[C@@H]1OC(C)=O`: in the assay with W2, the Potency entry is “inactive”. The max response with CRL-7250 was 4.32%; with HEK293 it was -4.41%; in the assay with KB-3-1 it was 2.32%; in the assay with NIH3T3, 2.21%. Also, the call with HaCat [1] and in the assay on HACAT [2] was inactive.
Turning to `Cc1ccc(C(C)C)c(O)c1`, the Potency entry with TAB109, in the assay on TAB113, with TAB165 and with W2 was “inactive” throughout. Besides, the result with CRL-7250, in the assay on HaCat [1] and with HACAT [2] was inactive. For the same molecule, the max response in the assay with HEK293 was 3.73%; in the assay on KB-3-1 it was 18.3%; with NIH3T3, 0.329%.
As to `O=C1c2ccccc2S(=O)(=O)N1CCCCN1CCN(c2ncccn2)CC1`, the Potency entry in the assay with TAB109, in the assay on TAB113 and in the assay with TAB165 was “inactive” each time. For the same molecule, the max response was -12.2% in the assay on CRL-7250, -4.06% in the assay on HEK293, -10.1% with HaCat [1] and -5.25% in the assay with KB-3-1. Also, the result in the assay on NIH3T3 was inactive.
In the case of `Cc1cccc(C)c1NC(=O)CC12CCCN1CCC2`, the Potency entry with TAB109, in the assay on TAB113 and in the assay on TAB165 was “inactive” each time. For the same molecule, the max response with CRL-7250 was 2.63%; with HaCat [1] it was -12.5%; in the assay on KB-3-1, -0.628%; in the assay with NIH3T3, -1.1%. Besides, in the assay with HEK293, the outcome was inactive.
On to `Cc1ncc(CO)c(CN)c1O`, for which the Potency entry with TAB109, with TAB113 and in the assay on TAB165 was “inactive” throughout. The max response was -0.831% in the assay on CRL-7250, -5.62% in the assay on HEK293, -4.24% in the assay with HaCat [1] and -2% in the assay on KB-3-1. For the same molecule, the molecule was classed as inactive in the assay with NIH3T3.
As to `CCN1CC(CCN2CCOCC2)C(c2ccccc2)(c2ccccc2)C1=O` (stereo not given), the Potency result in the assay on TAB113 and in the assay on TAB165 was “inactive” each time. Also, in the assay with W2, the Potency was 9530 nM (active). Further, the max response in the assay on CRL-7250 is 2.93%; in the assay with HEK293 it was -5.24%; with KB-3-1, -4.5%; in the assay on NIH3T3, 2.99%. Further, the molecule was called inactive in the assay on HaCat [1] and with HACAT [2].
Take `Cc1ccsc1C(=CCCN1CCC[C@@H](C(=O)O)C1)c1sccc1C`: the Potency result in the assay with TAB109, in the assay on TAB113, with TAB165 and in the assay with W2 was “inactive” each time. Moreover, the max response in the assay on CRL-7250 was -7.41%; with HaCat [1] it was 3.8%; in the assay with KB-3-1 it was 3.88%; in the assay with NIH3T3, -5%. Also, in the assay with HEK293, the outcome was inactive.
Regarding `CCCCCC(C)N` (stereo not given), the Potency result in the assay on TAB113 and in the assay on TAB165 was “inactive” in each case. The max response with CRL-7250 is -6.66%; with HEK293 it was -4.16%; in the assay with HaCat [1] it was -0.897%; with KB-3-1, -3.94%; with NIH3T3 it was 3.25%.
Regarding `OC[C@@H](O)[C@@H](O)[C@H](O)[C@H](O)CO`, the Potency result with TAB109, in the assay with TAB113, in the assay with TAB165 and in the assay with W2 was “inactive” in each case. In addition, the max response was -5.84% in the assay on CRL-7250, 0.927% in the assay with HaCat [1], 5.16% with KB-3-1 and -8.98% with NIH3T3. For the same molecule, in the assay on HEK293, the call was inactive.
Take `NS(=O)(=O)c1cc2c(cc1C(F)(F)F)NCNS2(=O)=O`: the Potency result in the assay with TAB109, with TAB113, with TAB165 and in the assay on W2 was “inactive” throughout. In addition, the max response is -22.8% in the assay on CRL-7250; -7.43% in the assay with HEK293; 2.79% in the assay with HaCat [1]; -0.385% in the assay on KB-3-1; -4.18% with NIH3T3.
On to `Nc1ncnc(Nc2ccccc2)n1`, for which the Potency result with TAB109, in the assay on TAB113, in the assay on TAB165 and with W2 was “inactive” in each case. Further, the max response in the assay on CRL-7250 was -1.48%; in the assay on HEK293, -7.91%; in the assay with HaCat [1], 0.531%; with KB-3-1, 3.24%. Further, the call in the assay on NIH3T3 was inactive.
For `CC(C(=O)O)c1ccc2c(c1)Cc1cccnc1O2` (stereo not given), the Potency result in the assay on TAB109, with TAB113, in the assay on TAB165 and in the assay on W2 was “inactive” each time. The max response in the assay with CRL-7250 was -6.8%; in the assay with HaCat [1], -5.6%; in the assay with KB-3-1, -7.45%; in the assay on NIH3T3, -7.1%. The molecule was classed as inactive in the assay with HEK293.
With `Cc1cc(C)nc(NS(=O)(=O)c2ccc(N)cc2)n1`, the Potency result with TAB109, with TAB113, with TAB165 and in the assay with W2 was “inactive” each time. The max response in the assay with CRL-7250 is -8.07%; in the assay with HEK293, 3.16%; in the assay with HaCat [1], 3.39%; in the assay with KB-3-1, -0.934%. Besides, the result in the assay with NIH3T3 was inactive.
Consider `CCc1cccc(CC)c1NC(=O)CN(CC(=O)O)CC(=O)O`, for which the Potency result in the assay with TAB109, in the assay with TAB113, with TAB165 and in the assay with W2 was “inactive” throughout. Further, the max response with CRL-7250 is -19.6%; in the assay on HEK293, -1.81%; in the assay with HaCat [1], -2.45%; in the assay with KB-3-1, -15.5%; in the assay on NIH3T3 it was -0.454%.
Turning to `CC(C)C[C@@H](N)C(=O)O`, the Potency result in the assay with TAB109, in the assay with TAB113, with TAB165 and in the assay on W2 was “inactive” throughout. The max response in the assay with CRL-7250 was -5.17%; in the assay on HaCat [1], 4.82%; in the assay with KB-3-1, 12.7%; with NIH3T3, 4.91%. In the assay on HEK293, the molecule was classed as inactive.
As to `CCCCCCCCCCOc1cc2c(=O)c(C(=O)OCC)c[nH]c2cc1OCC`, the Potency in the assay with TAB109 was 2.5 nM (active); in the assay with TAB113 it was 2.8 nM (active); with TAB165, 1.3 nM (active); in the assay with W2, 1.7 nM (active). Moreover, the molecule was classed as inactive in the assay with CRL-7250 and in the assay with HEK293. The max response was -5.57% in the assay with HaCat [1], 7.91% in the assay with KB-3-1 and -1.43% in the assay with NIH3T3.
